# Source: PubChem BioAssay
# Calls of active or inactive are those of the source.
# How the values were obtained:
# [1] = system: Plasmodium falciparum Sir2 (PF13_0152, Sir2A); experiment: pfSir2 binders on small-molecule microarrays, primary screen, biochemical, small-molecule microarray, 635 nm fluorescence (AID 1098); conditions: small-molecule microarray binding, fluorescence 635 nm; higher = more signal;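 further: score merges spot fluorescence intensity with its signal-to-noise ratio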
# [2] = small-molecule microarray binders of probe aDKK1, primary screen, biochemical, biotinylated probe, 635/667 nm fluorescence (AID 1099); conditions: higher = more signal;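 further: score merges 667nm spot fluorescence with signal to noise across triplicate slides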
# [3] = small-molecule microarray binders of probe aCHRDL2, primary screen, biochemical, biotinylated probe, 635/667 nm fluorescence (AID 1100); conditions: higher = more signal
# [4] = splicing luciferase reporter signal modulators, primary screen, spliceosome inhibition project, cell-based, HEK293, splice +/- reporter (AID 1101); conditions: luminescence, 24 h, higher = more signal, called active from +8 up or from −8 down;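 further: HEK293 cells carrying a splicing-competent luciferase reporter gene; test concentration not given here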
# [5] = molecular target: Fibroblast growth factor 10 (Homo sapiens) (UniProt O15520); experiment: FGF10 binders on small-molecule microarrays, primary screen, biochemical, small-molecule microarray, 635 nm fluorescence (AID 1102); conditions: FGF10 binding, fluorescence 635 nm, higher = more signal
# [6] = system: glycogen synthase kinase-3 (GSK3A per assay name; protocol says GSK3B); experiment: GSK3 binders on small-molecule microarrays, primary screen, biochemical, small-molecule microarray, 635 nm fluorescence, GSK3A (AID 1103); conditions: small-molecule microarray binding, fluorescence 635 nm; higher = more signal; further: the record names both GSK3A and GSK3B
# [7] = molecular target: Epidermal growth factor receptor (Homo sapiens) (UniProt P00533); experiment: EGFR binders on small-molecule microarrays, primary screen, biochemical, small-molecule microarray, 635 nm fluorescence (AID 1104); conditions: EGFR binding, higher = more signal;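 further: score merges 667 nm emission intensity with spot signal to noise over triplicate slides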
# [8] = molecular target: Follistatin-related protein 3 (Homo sapiens) (UniProt O95633); experiment: FSTL3 binders on small-molecule microarrays, primary screen, biochemical, small-molecule microarray, 635 nm fluorescence (AID 1105); conditions: FSTL3 binding, higher = more signal;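 further: score merges emission near 667 nm and signal to noise per printed spot across three slides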
# [9] = molecular target: Dickkopf-related protein 1 (Homo sapiens) (UniProt O94907); experiment: DKK1 binders on small-molecule microarrays, primary screen, biochemical, small-molecule microarray, 635 nm fluorescence scan (AID 1106); conditions: DKK1 binding, higher = more signal;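 further: score merges emission near 667 nm with signal to noise over three replicate slides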
# [10] = system: Inhibin beta A chain (activin A); experiment: INHBA (activin A) binders on microarrays, primary screen, biochemical, small-molecule microarray, 635 nm fluorescence scan (AID 1107); conditions: small-molecule microarray binding, higher = more signal;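 further: mouse activin A protein probed at 4.33 µg/mL on printed slides; score merges bound-protein fluorescence near 667 nm with spot signal-to-noise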
# [11] = system: Human papillomavirus type 1a protein E7 (residues 44-93); experiment: HPV1a E7 fragment binders on microarrays, primary screen, biochemical, small-molecule microarray, residues 44-93, 635 nm fluorescence (AID 1108); conditions: small-molecule microarray binding, fluorescence 635 nm; higher = more signal;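 further: E7 fragment applied at 1 µg/mL in TBST for 1 h at 4 C; score combines spot fluorescence with its signal to noise ratio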
# [12] = modulators of HCV replicon luciferase signal, primary screen, HCV replication inhibitor project, Huh7 cells, luciferase reporter (AID 1109); conditions: 48 h, higher = more signal;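 further: huh7 hepatoma cells harbouring a luciferase neomycin HCV replicon reporter; luciferase luminescence as measure of HCV replicon replication; test concentration not given here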
# [13] = molecular target: Left-right determination factor 2 (Homo sapiens) (UniProt O00292); experiment: LEFTY2 binders on small-molecule microarrays, primary screen, biochemical, small-molecule microarray, 635 nm fluorescence scan (AID 1110); conditions: LEFTY2 binding, higher = more signal
# [14] = molecular target: Calmodulin-1 (Homo sapiens) (UniProt P0DP23); experiment: CALM1 binders on microarrays, EGTA buffer, profiling panel, biochemical, small-molecule microarray, Cy5-labelled CALM1 (AID 1111); conditions: Cy5-CALM1 binding fluorescence, higher = more signal;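 further: labelled calmodulin applied in Tris saline Tween buffer holding calcium plus EGTA and DTT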
# [15] = molecular target: Calmodulin-1 (Homo sapiens) (UniProt P0DP23); experiment: calcium-bound CALM1 binders on microarrays, profiling panel, artefact control for SMM control-protein annotation, biochemical, small-molecule microarray, Cy5-labelled CALM1, plus calcium (AID 1112); conditions: Cy5-CALM1 binding fluorescence, higher = more signal;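 further: score merges spot fluorescence with signal to noise from triplicate slides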
# [16] = small-molecule microarray binders of probe aWnt5a, primary screen, biochemical, biotinylated probe, 635/667 nm fluorescence (AID 1113); conditions: higher = more signal;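 further: score merges 667 nm fluorescence intensity with signal-to-noise per printed feature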
# [17] = small-molecule microarray binders of probe aShh, primary screen, biochemical, biotinylated probe, 635/667 nm fluorescence (AID 1114); conditions: higher = more signal;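 further: probe is biotin-labelled aShh protein from a stem cell growth factor screen; measures binding of labelled protein to compounds printed on the slide; score merges feature fluorescence at 667 nm with signal-to-noise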
# [18] = small-molecule microarray binders of probe aNog, primary screen, biochemical, biotinylated probe, 635/667 nm fluorescence (AID 1115); conditions: higher = more signal;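 further: probe is biotinylated aNog protein used at 0.15 µg/mL for 1 h at 4 C; z-score combines 667 nm fluorescence of each spot with its signal to noise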
# [19] = molecular target: Torsin-1A-interacting protein 1 (Homo sapiens) (UniProt Q5JTV8); experiment: LAP1 binders from COS7 cell lysate, primary screen, small-molecule microarray, 635/667 nm fluorescence (AID 1116); conditions: COS7-hLAP1 lysate binding, 635 nm fluorescence, higher = more signal
# [20] = molecular target: Alpha-bungarotoxin (Bungarus multicinctus) (UniProt P60615); experiment: alpha-bungarotoxin binders on microarray, profiling panel, artefact control for SMM control protein annotation, biochemical, small-molecule microarray, Alexa647 label, 635/667 nm fluorescence (AID 1117); conditions: alpha-BTX-A647 binding fluorescence, higher = more signal
# Chain of Alpha-bungarotoxin (Bungarus multicinctus) (P60615 whole entry, looked up): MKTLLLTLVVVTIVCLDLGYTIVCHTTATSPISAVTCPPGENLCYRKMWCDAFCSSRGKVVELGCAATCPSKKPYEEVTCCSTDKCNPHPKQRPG
# Chain of Left-right determination factor 2 (Homo sapiens) (O00292 whole entry, looked up): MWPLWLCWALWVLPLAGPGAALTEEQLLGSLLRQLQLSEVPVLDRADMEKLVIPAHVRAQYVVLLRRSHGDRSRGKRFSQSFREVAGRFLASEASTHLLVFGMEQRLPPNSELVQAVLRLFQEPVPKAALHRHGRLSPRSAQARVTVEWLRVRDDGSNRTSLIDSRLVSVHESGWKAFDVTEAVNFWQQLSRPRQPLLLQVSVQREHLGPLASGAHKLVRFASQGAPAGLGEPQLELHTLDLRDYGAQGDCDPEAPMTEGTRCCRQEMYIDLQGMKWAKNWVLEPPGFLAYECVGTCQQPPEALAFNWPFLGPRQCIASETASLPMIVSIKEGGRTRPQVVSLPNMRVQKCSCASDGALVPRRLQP
# Chain of Dickkopf-related protein 1 (Homo sapiens) (O94907 whole entry, looked up): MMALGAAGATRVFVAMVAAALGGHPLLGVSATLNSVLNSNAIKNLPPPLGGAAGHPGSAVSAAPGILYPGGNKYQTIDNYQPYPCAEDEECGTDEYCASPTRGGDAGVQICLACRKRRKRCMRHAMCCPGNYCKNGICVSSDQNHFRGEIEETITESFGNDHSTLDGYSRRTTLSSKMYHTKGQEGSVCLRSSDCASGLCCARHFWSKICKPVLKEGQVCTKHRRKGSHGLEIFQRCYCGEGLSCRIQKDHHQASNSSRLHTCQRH
# Chain of Epidermal growth factor receptor (Homo sapiens) (P00533 whole entry, looked up): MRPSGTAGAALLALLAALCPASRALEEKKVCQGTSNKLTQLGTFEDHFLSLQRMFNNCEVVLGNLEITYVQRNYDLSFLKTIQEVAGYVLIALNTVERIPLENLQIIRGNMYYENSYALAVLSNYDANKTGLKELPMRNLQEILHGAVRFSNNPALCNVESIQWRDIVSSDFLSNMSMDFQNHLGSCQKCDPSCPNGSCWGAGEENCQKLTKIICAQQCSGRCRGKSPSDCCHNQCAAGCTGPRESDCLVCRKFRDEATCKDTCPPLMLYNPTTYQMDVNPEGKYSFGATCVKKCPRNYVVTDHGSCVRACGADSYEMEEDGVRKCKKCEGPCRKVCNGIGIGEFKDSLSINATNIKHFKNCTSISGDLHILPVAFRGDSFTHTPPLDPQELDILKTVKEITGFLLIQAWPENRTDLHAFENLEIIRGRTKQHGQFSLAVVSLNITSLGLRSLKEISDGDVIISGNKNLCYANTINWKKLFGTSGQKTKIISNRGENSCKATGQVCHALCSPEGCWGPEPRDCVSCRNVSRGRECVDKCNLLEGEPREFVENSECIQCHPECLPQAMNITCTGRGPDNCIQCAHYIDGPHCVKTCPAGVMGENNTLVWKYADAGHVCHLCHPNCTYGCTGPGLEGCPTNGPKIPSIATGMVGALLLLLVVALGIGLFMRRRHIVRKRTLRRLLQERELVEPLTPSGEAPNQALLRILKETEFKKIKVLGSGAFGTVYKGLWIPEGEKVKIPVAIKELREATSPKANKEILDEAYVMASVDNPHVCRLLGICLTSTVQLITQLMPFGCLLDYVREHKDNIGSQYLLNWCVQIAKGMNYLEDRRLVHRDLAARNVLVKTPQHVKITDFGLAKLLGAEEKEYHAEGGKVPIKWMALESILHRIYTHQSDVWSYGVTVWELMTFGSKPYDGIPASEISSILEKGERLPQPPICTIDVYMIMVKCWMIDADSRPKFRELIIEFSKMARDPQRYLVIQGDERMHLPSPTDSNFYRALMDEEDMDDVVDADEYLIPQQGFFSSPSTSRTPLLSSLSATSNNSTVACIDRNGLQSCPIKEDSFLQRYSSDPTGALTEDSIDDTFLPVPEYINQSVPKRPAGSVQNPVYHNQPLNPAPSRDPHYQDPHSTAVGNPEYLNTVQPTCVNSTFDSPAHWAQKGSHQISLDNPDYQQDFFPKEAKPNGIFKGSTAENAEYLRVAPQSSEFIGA
# Chain of Fibroblast growth factor 10 (Homo sapiens) (O15520 whole entry, looked up): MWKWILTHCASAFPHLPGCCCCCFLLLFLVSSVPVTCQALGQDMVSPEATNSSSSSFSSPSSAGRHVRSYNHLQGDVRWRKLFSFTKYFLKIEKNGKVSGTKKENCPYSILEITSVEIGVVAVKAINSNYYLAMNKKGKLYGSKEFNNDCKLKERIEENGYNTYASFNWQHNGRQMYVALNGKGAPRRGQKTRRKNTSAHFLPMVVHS
# Chain of Torsin-1A-interacting protein 1 (Homo sapiens) (Q5JTV8 whole entry, looked up): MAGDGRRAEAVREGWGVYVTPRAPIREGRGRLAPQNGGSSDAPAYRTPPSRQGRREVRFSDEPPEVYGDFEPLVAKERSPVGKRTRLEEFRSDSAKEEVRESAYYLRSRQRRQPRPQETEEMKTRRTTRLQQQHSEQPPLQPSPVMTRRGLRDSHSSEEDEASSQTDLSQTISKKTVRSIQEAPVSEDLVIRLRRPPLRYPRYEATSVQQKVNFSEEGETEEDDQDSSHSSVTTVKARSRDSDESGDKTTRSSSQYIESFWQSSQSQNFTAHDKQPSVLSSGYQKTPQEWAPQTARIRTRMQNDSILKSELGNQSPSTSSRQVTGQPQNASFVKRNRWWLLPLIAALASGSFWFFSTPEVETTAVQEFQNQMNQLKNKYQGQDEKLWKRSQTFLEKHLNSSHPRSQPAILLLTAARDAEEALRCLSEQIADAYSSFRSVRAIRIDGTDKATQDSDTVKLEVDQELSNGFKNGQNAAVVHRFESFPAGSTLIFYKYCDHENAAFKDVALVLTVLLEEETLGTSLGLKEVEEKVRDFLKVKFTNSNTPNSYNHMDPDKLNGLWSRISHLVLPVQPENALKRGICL
# Chain of Follistatin-related protein 3 (Homo sapiens) (O95633 whole entry, looked up): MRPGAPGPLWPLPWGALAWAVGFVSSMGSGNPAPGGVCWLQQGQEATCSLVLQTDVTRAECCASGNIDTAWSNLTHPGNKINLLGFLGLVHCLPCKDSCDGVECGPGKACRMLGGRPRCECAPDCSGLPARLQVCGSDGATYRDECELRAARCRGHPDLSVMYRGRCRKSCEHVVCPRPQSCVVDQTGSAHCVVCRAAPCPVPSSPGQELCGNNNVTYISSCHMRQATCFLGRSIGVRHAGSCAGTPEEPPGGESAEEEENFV
Compound,composite z-score [1],composite z-score [2],composite z-score [3],z-score [4],composite z-score [5],composite z-score [6],composite z-score [7],composite z-score [8],composite z-score [9],composite z-score [10],composite z-score [11],z-score [12],composite z-score [13],composite z-score [14],composite z-score [15],composite z-score [16],composite z-score [17],composite z-score [18],composite z-score [19],composite z-score [20]
COc1ccc(C(O)C2C=CC3C(=O)N(c4ccccc4)C(=O)C3N2Nc2ccccc2F)cc1OCc1ccccc1 (stereo not given),1.21,1.21,1.08,0.249 (inactive),0.771,0.693,0.0115,0.711,-0.633,1.35,1.4,-0.0689,-0.477,2.15,0.983,0.108,0.232,-0.115,1.2,1.55
C[C@]1(C(=O)NC2CC2)c2ccccc2C(=O)N(Cc2cc(C(F)(F)F)cc(C(F)(F)F)c2)[C@H]1c1ccc(CO)cc1,1.56,0.757,0.298,-0.402 (inactive),0.711,0.948,0.279,0.865,0.585,0.592,1.29,-0.106,0.122,0.224,0.114,-0.0478,-0.276,0.467,0.207,1.48
CN(C)CCCCCCNC(=O)[C@@H]1C[C@@H]2C(=O)N[C@@H](CCCCN)C(=O)N2[C@@H]1c1cccc(OCCO)c1,1.96,2.69,1.65,-1.56 (inactive),1.59,1.47,1.11,1.66,2.13,1.55,1.49,-0.0282,1.34,2.8,1.34,1.07,1.7,3.42,4.77,2
CC(CO)N1C(=O)[C@@H]2C3C(=O)OCCC/C=C\[C@H]3OC23C=CCN(c2ccc4ccccc4c2)C(=O)[C@@H]13 (stereo not given in full),0.0726,-0.146,0.128,-0.317 (inactive),-1.01,-0.974,-1.04,-0.718,-1.17,-0.107,-0.711,0.793,-1.22,0.0827,-0.0356,-0.127,-0.273,-0.0675,1.19,0.169
C=C(CCCC)/C(=C/C[C@@H](OC(C)=O)c1ccccc1OCCO)c1cnc2ccccc2c1,0.561,0.149,0.12,-0.397 (inactive),0.732,0.21,-0.321,0.417,-0.0491,1.33,0.75,-2.25,0.157,-0.0416,-0.418,-0.124,-0.0977,0.369,0.44,0.157
COCCCNC(=O)C1N=C(c2ccc(OCCCO)cc2)N(c2ccccc2)O1 (stereo not given),0.87,0.0045,0.203,-0.27 (inactive),1.3,0.781,0.241,0.784,0.383,-0.6,1.41,-1.46,0.382,1.08,0.131,-0.0286,-0.0035,0.752,0.477,0.649
